Measured values: PubChem BioAssay AID624417 (National Center for Advancing Translational Sciences (NCATS), 2012)
About 6,400 (1.6%) of roughly 410,000 compounds were called active. Not shown: some 20% with an inconclusive outcome. Only a selection was taken, and actives are over-represented in it overall. A number with no mark means an inactive call. The call rests on the fitted dose curve; in most records, active means well fitted inhibition curve with a large enough effect; inconclusive means small, poorly fitted or top-dose-only effect; inactive means no such curve, though single readings can be large or run the other way.

target: Glucagon-like peptide 1 receptor (Homo sapiens) (UniProt P43220); assay: qHTS of GLP-1 Receptor Inverse Agonists (Inhibition Mode); settings: HEK293 GLP-1R CRE-luciferase, luminescence, 24 h, GLP-1R form is constitutively active; series mostly up to 38.3 µM; activity change, negative = inhibition: at the top concentration; further: nearly all actives have a fitted effect of over 55% in size
From the text: The overall goal of this project was to develop a novel assay for discovering small molecule ligands for class B1 G protein-coupled receptors (GPCRs). Very few agonists (or inverse agonists in inhibition mode) with generally weak activity for this entire group of physiologically important receptors are known to date. To establish proof-of-principle that this critical bottleneck can be overcome with a suitable screening approach, our studies focused on the class B1 receptor for glucagon-like peptide-1 (GLP-1R), a potential therapeutic target for diabetes and neurodegenerative disease. The assay was developed using a cell-based functional readout. Toward this goal, stably transfected HEK293 cell clones were established that co-express (i) a cAMP-responsive luciferase reporter gene, and (ii) constitutively active GLP-1R that upon ligand interaction inhibit (inverse agonists) the luciferase activity. In addition, two control cell lines were developed: (i) one that express only the cAMP-responsive reporter gene to enable initial exclusion of GLP-1R independent effects of candidate probes; and (ii) one with the reported gene cloned with another constitutively active orphan receptor GPR119 to enable exclusion of GLP-1R independent inhibitor effects of candidate inverse agonists. To that end, this assay was optimized for 1536-well format and screened against the MLSMR. […] NIH Molecular Libraries Probe Production Network [MLPCN] NIH Chemical Genomics Center [NCGC] Grant: NS064851 PI Name: Martin Beinborn, Tufts Medical Center
Six ul of cell suspension (200 cells/uL in DMEM + 10% Nu serum + 1% pen-strep) is dispensed in a white solid 1536-well plate. The plates are incubated for 12 hours at 37 deg C at 5% CO2 followed by addition of 23 nL compounds. After 24 hr incubation at 37 deg C and 5% CO2, 3 uL of luciferase assay detection reagent is added. A luminescence read is obtained on the PerkinElmer Viewlux after 12 min incubation at room temperature.
On the % scale 0 is the no-effect control and ±100 the full control effect; potency means the concentration at half of the fitted maximal effect.

Chain of Glucagon-like peptide 1 receptor (Homo sapiens) (P43220 whole entry, looked up): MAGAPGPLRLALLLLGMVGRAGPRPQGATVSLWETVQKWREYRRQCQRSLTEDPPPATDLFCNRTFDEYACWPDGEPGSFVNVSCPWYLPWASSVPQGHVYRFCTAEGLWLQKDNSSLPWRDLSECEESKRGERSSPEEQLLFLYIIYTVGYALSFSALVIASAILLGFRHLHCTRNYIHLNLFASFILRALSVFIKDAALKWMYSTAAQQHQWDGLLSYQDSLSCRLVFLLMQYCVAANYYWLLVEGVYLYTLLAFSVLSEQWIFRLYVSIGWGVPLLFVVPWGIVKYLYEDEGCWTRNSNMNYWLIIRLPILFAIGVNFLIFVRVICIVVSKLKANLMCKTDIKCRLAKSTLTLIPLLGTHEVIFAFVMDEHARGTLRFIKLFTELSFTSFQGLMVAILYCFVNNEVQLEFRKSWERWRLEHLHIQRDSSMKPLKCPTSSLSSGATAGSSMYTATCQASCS

SMILES	Potency	activity change, negative = inhibition [%]
CC(C)CC1C(=O)N(Cc2cn(Cc3ccco3)nn2)CCS(=O)(=O)N1Cc1ccc(-c2ccc(Cl)c(Cl)c2)cc1 (centres undefined)	10 µM (active)	
CCN(C(=O)Nc1cccc2ccccc12)c1ccccc1		-26.5
CN(C)S(=O)(=O)c1cccc(NC(=O)Cc2ccsc2)c1		31.4
Cc1cc2oc(C(=O)N(Cc3ccc(Cl)cc3)Cc3ccco3)c(C)c2cc1Cl		6.07
CCC(=O)NC(=S)Nc1ccc(NC(=O)c2ccco2)c(Cl)c1		56.6
N#Cc1cccc(NC(=O)c2cc(C3CCCCN3C(=O)CCc3ccccc3)on2)c1 (centres undefined)		-20.6
Cc1cc(=O)c2ccc(NC(=O)c3ccccc3)cc2[nH]1		21.1
O=C(NNC(=O)C1CCC1)c1ccccc1		16.5
O=C(Nc1cc(C(F)(F)F)ccc1Cl)c1nc2ccccc2nc1N1CCCCC1		0.167
Cn1c(Nc2ccc(F)cc2)nc2cc(-c3ccsc3)sc2c1=O		13.3
CCC1NC(=O)c2cccnc2-n2c1nc1ccc(C)cc1c2=O (centres undefined)		-5.41
OC(CNCC1CCCO1)Cn1c2ccc(Br)cc2c2cc(Br)ccc21 (centres undefined)	5.62 µM (active)	
Cc1nc2ccccn2c(=O)c1NC(=O)c1ccc(Br)o1		14.8
Cc1csc(SCC(=O)Nc2ccc(C)c(S(=O)(=O)N(C)C)c2)n1		4.33
CCn1c(SCC(=O)N2CCCC2=O)nc2ccccc21		-4.71
CCOc1ccc(S(=O)(=O)N(CC(=O)NCC(F)(F)F)Cc2ccco2)cc1		16
Cc1ccc(C(=O)OCC(=O)NC2CCCCCCC2)cc1C		-20.1
O=C(O)c1cccc(NC(=S)N/N=C/c2c[nH]c3ccccc23)c1		-14.5
COc1cccc(NC(=O)CN(C)C(=O)/C=C/c2cn(-c3ccccc3)nc2-c2cccs2)c1	7.94 µM (active)	
Cc1ccc(CN(Cc2cccnc2)C(=S)Nc2cc(Cl)ccc2C)cc1	10 µM (active)	
Cc1cc(-c2ccccc2)n2nc(C)c(-c3ccccc3)c2n1		-1.84
COc1ccccc1C(=O)Nc1ccc(C)c(S(=O)(=O)N2CCCCC2)c1	14.1 µM (active)	
O=[N+]([O-])c1ccc(N2CCN(CC(O)COc3ccccc3)CC2)cc1 (centres undefined)		-33.7
Nc1ncnc2c1ncn2[C@@H]1O[C@H](C(=O)NS(=O)(=O)c2c(Cl)nc3sccn23)[C@@H](O)[C@H]1O		27.7
O=S(=O)(c1cccc(C(F)(F)F)c1)N1CCN(c2cnccn2)CC1		-8.51
COc1cccc(-c2cccc(NC(=O)C3CCN(C4CCC4)CC3)c2)c1		-12.5
O=C(NCc1ccc2c(c1)CCN2C(=O)c1ccccc1)c1ccccc1		0.837
CCCOc1cccc(C(=O)NCCCNC(=O)c2cccnc2)c1		20.7
CCc1nc2c(OCCOc3ccccc3)cccn2c1N(C)C(=O)c1ccc(OC)cc1		10.8
